The results in this text go back to PubChem BioAssay.

Unmarked numbers belong to inactive results. Activity calls are given as the source filed them. How the calls were made is not given here.

Chain of L-lactate dehydrogenase (Plasmodium falciparum (isolate CDC / Honduras)) (Q27743 whole entry, looked up): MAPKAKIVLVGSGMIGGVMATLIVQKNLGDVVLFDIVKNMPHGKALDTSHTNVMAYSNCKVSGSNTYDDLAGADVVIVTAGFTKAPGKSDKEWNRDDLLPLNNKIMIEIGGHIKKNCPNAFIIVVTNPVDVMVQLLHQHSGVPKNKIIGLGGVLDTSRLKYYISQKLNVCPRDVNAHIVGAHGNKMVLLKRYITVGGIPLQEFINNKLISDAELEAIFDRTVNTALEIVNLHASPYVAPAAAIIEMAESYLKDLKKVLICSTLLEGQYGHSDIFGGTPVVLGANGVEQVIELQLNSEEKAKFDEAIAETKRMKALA

The first test addresses L-lactate dehydrogenase (Plasmodium falciparum (isolate CDC / Honduras)) (UniProt Q27743). As to the kind of experiment: PfLDH activity inhibition – cell lysate, 3D7 strain, counter-screen for P. falciparum growth inhibition project (AID 2304).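 Further: 0% = vehicle and 100% = reference inhibitor.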 The note with it: P. falciparum 3D7 crude extract, LDH APAD/NBT absorbance; at 2 µM; active compounds read high.
A word on the inhibition: it is the relative decrease from the control value, in per cent. `CCCCCCN1CCC(NCc2ccc(OCCN3CCCC3)cc2)CC1`: the inhibition was 0%.
On the same count and under the same terms, as for `Cc1cccc(CN2CCC(C(=O)Nc3ccc(-c4nc5ccccc5[nH]4)cc3)CC2)n1`, the figure is 6%; as for `CC(C)c1ccc(N(CC(=O)N/N=C/c2ccc(C(F)(F)F)cc2)S(=O)(=O)c2ccc(C(F)(F)F)cc2)cc1`, 3%.
As to `COc1ccc2nc(-c3cc(-c4ccc(NC(=O)C(C)C)cc4)cnc3N)[nH]c2c1`, the inhibition is 3%.
Consider `O=C(NCCCCN1CCC(c2ccc(Br)cc2)CC1)c1ccc(NC(=O)c2ccc(Cl)cc2)cc1`, for which the inhibition is 0%.
The same measure, in the same setting: the value for `O=S(=O)(NCCN1CCCC1)c1cccc(-c2cccc(CNCc3ccsc3)c2)c1` was 6%; that for `CCc1cn2c3c(cc(C(=O)N[C@@H](Cc4ccccc4)[C@H](O)CNC4CCOCC4)cc13)N(C)S(=O)(=O)C2` was -1%; that for `COc1ccc(CNCc2ccc(-c3ccc(-c4nc5ccc(C(F)(F)F)cc5[nH]4)s3)cc2)cc1` was -1%.
Same read-out and setting: as for `COc1ccc(-c2nc(NC(=O)Cc3ccc4c(c3)OCCO4)sc2C)cc1`, the figure is 2%; as for `COC(=O)c1ccc2nc(-c3ccc(/C=C/C(=O)NCc4ccc(Cl)c(Cl)c4)cc3)[nH]c2c1`, -3%.
Still for that read-out and setting: as for `N#Cc1cccc(Nc2nccc(NCC(O)c3cccc(C(F)(F)F)c3)n2)c1` (stereo not drawn), the figure is -3%; as for `COc1cc(-c2nc(-c3ccccc3)c(-c3ccccc3)[nH]2)cc(OC)c1O`, -2%.
In the case of `N#Cc1cc(C(=O)c2cc(Cl)ccc2O)cn(-c2cccc(C(F)(F)F)c2)c1=O`, the inhibition is -2%.
Same read-out and setting: the value for `CC(C)CC1c2[nH]c3ccccc3c2CCN1C(=O)CCc1ccccc1` (stereo not drawn) was -2%; that for `CCNC(C)(C)CN(Cc1ccc(-c2ccc(C(F)(F)F)cc2)cc1)C(=O)Cn1c(CCc2cccc(F)c2F)nc(=O)c2ccccc21` was -7%; that for `Cc1cc(N[C@@H](CC(C)C)C(=O)NCCc2ccccc2)nc(Nc2ccccc2)n1` was 1%.
On the same count and under the same terms, as for `O=C(Nc1ccc(N2CCN(Cc3ccccc3)CC2)cc1)c1cccs1`, the figure is 2%; as for `CCOC(=O)c1c(C)n(-c2ccc(Cl)cc2)c2ccc(OC(=O)C=Cc3ccccc3)cc12`, -2%.
Same read-out and setting: as for `Cc1cccc2[nH]c(-c3ccc(-c4cccc(NC(=O)CCc5cnc[nH]5)c4)cc3)nc12`, the figure is 4%.
With `Cc1ccc(-c2nc3ccc(C(=O)NC4CCN(Cc5ccccc5)CC4)cc3[nH]2)cc1`, the inhibition is -4%.
`COc1ccc2nc(C)cc(N/N=C/C=C/c3ccccc3)c2c1`: the inhibition was 0%.
On the same count and under the same terms, the value for `CC(=O)Nc1ccc(OCCCCN(Cc2ccccc2OC(F)(F)F)c2ccc(C(F)(F)F)c(C#N)c2)c(Cl)c1` was -2%; that for `Cc1ccc(Nc2nc(C)cc(NCc3ccc(-n4ccnc4)cc3)n2)cc1` was 1%; that for `CCc1sc(N2CCN(C)CC2)nc1C(=O)NCCc1ccc(Cl)c(Cl)c1` was 5%.
For the molecule `COc1cc2nc(C)nc(Nc3cccc(Br)c3)c2cc1OC`, the inhibition is -8%.
On to `Oc1ccc(CCNc2nc(NCc3cccc(-c4cc(C(F)(F)F)ccc4Cl)c3)nc(N3CCNCC3)n2)cc1`, for which the inhibition was 0%.
Turning to `CC1(C)N=C(N)N=C(N)N1OCOc1ccc(Cl)cc1`, the inhibition was 6%.
The same measure, in the same setting: the value for `O=C(/C=C/c1ccc(Cl)c(Cl)c1)NCCCCCN1CCCN(C(=O)Nc2ccc(C(F)(F)F)cc2)CC1` was 3%.
On the same count and under the same terms, the value for `N#Cc1cccc(NC(=O)Nc2ccc3c(c2)CN(Cc2c[nH]c4ncccc24)C3)c1` was 5%; that for `COC(=O)CNC(c1ccccc1)c1cc(Br)ccc1NC(=O)c1ccccc1Br` (stereo not drawn) was -1%; that for `Nc1nc(N)c2c(ccc3c2ccn3CCCC2CCCNC2)n1` (stereo not drawn) was -4%.
On the same count and under the same terms, the value for `COc1ccc(C(=O)Nc2ccc(-c3ccc([N+](=O)[O-])cc3)cc2)cc1CCCN(C)C` was 1%; that for `Cn1c(-c2ccccc2)cc2c3c(N)nc(N)nc3ccc21` was -2%.
As for `Fc1cccc(CNc2ncc(-c3ccsc3)c(-c3nccs3)n2)c1`, the inhibition is 0%.
As for `c1ccc(Oc2ccc(Nc3ccnc4cc(-c5cccc(CNCCN6CCOCC6)c5)ccc34)cc2)cc1`, the inhibition is 7%.
On the same count and under the same terms, as for `CCOc1ccc(C(C)NC(=O)c2cc(Cl)ccc2OC)cc1OCC` (stereo not drawn), the figure is -2%; as for `CN1CCCC(CN2CCN(Cc3ccc(-c4ccc(-c5nc6ccccc6[nH]5)s4)cc3)CC2)C1` (stereo not drawn), -8%; as for `N#Cc1ccc(N(CCOc2ccc(Cl)cc2)Cc2ccccc2C(F)(F)F)cc1C(F)(F)F`, 2%.
On to `Cc1cc(NC2CCCC2)nc(Nc2ccccc2F)n1`, for which the inhibition is -2%.

Test system in a further test: not listed separately
Kind of test: inhibition of 3D7 malaria parasite growth – strain 3D7 (AID 2306).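 Further: 0% = DMSO wells and 100% = chloroquine plus artemisinin control wells.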 The note with it: P. falciparum 3D7 erythrocytic growth, LDH absorbance, 72 h; at 2 µM; active compounds read high.
As to `CCCCCCN1CCC(NCc2ccc(OCCN3CCCC3)cc2)CC1`, the growth inhibition is 101% (active).
In the case of `Cc1cccc(CN2CCC(C(=O)Nc3ccc(-c4nc5ccccc5[nH]4)cc3)CC2)n1`, the growth inhibition is 96% (active).
On the same count and under the same terms, as for `CC(C)c1ccc(N(CC(=O)N/N=C/c2ccc(C(F)(F)F)cc2)S(=O)(=O)c2ccc(C(F)(F)F)cc2)cc1`, the figure is 91% (active); as for `COc1ccc2nc(-c3cc(-c4ccc(NC(=O)C(C)C)cc4)cnc3N)[nH]c2c1`, 101% (active).
Same read-out and setting: the value for `O=C(NCCCCN1CCC(c2ccc(Br)cc2)CC1)c1ccc(NC(=O)c2ccc(Cl)cc2)cc1` was 100% (active); that for `O=S(=O)(NCCN1CCCC1)c1cccc(-c2cccc(CNCc3ccsc3)c2)c1` was 101% (active); that for `CCc1cn2c3c(cc(C(=O)N[C@@H](Cc4ccccc4)[C@H](O)CNC4CCOCC4)cc13)N(C)S(=O)(=O)C2` was 99% (active).
On the same count and under the same terms, as for `COc1ccc(CNCc2ccc(-c3ccc(-c4nc5ccc(C(F)(F)F)cc5[nH]4)s3)cc2)cc1`, the figure is 100% (active); as for `COc1ccc(-c2nc(NC(=O)Cc3ccc4c(c3)OCCO4)sc2C)cc1`, 100% (active); as for `COC(=O)c1ccc2nc(-c3ccc(/C=C/C(=O)NCc4ccc(Cl)c(Cl)c4)cc3)[nH]c2c1`, 81% (active).
As for `N#Cc1cccc(Nc2nccc(NCC(O)c3cccc(C(F)(F)F)c3)n2)c1` (stereo not drawn), the growth inhibition is 99% (active).
The same measure, in the same setting: as for `COc1cc(-c2nc(-c3ccccc3)c(-c3ccccc3)[nH]2)cc(OC)c1O`, the figure is 100% (active); as for `N#Cc1cc(C(=O)c2cc(Cl)ccc2O)cn(-c2cccc(C(F)(F)F)c2)c1=O`, 87% (active); as for `CC(C)CC1c2[nH]c3ccccc3c2CCN1C(=O)CCc1ccccc1` (stereo not drawn), 92% (active).
Take `CCNC(C)(C)CN(Cc1ccc(-c2ccc(C(F)(F)F)cc2)cc1)C(=O)Cn1c(CCc2cccc(F)c2F)nc(=O)c2ccccc21`: the growth inhibition is 97% (active).
Same read-out and setting: as for `Cc1cc(N[C@@H](CC(C)C)C(=O)NCCc2ccccc2)nc(Nc2ccccc2)n1`, the figure is 100% (active); as for `O=C(Nc1ccc(N2CCN(Cc3ccccc3)CC2)cc1)c1cccs1`, 87% (active); as for `CCOC(=O)c1c(C)n(-c2ccc(Cl)cc2)c2ccc(OC(=O)C=Cc3ccccc3)cc12`, 99% (active).
Regarding `Cc1cccc2[nH]c(-c3ccc(-c4cccc(NC(=O)CCc5cnc[nH]5)c4)cc3)nc12`, the growth inhibition was 101% (active).
Same read-out and setting: as for `Cc1ccc(-c2nc3ccc(C(=O)NC4CCN(Cc5ccccc5)CC4)cc3[nH]2)cc1`, the figure is 100% (active); as for `COc1ccc2nc(C)cc(N/N=C/C=C/c3ccccc3)c2c1`, 100% (active).
The same measure, in the same setting: the value for `CC(=O)Nc1ccc(OCCCCN(Cc2ccccc2OC(F)(F)F)c2ccc(C(F)(F)F)c(C#N)c2)c(Cl)c1` was 89% (active).
Same read-out and setting: as for `Cc1ccc(Nc2nc(C)cc(NCc3ccc(-n4ccnc4)cc3)n2)cc1`, the figure is 101% (active); as for `CCc1sc(N2CCN(C)CC2)nc1C(=O)NCCc1ccc(Cl)c(Cl)c1`, 92% (active).
Turning to `COc1cc2nc(C)nc(Nc3cccc(Br)c3)c2cc1OC`, the growth inhibition is 101% (active).
The same measure, in the same setting: as for `Oc1ccc(CCNc2nc(NCc3cccc(-c4cc(C(F)(F)F)ccc4Cl)c3)nc(N3CCNCC3)n2)cc1`, the figure is 90% (active).
The same measure, in the same setting: the value for `CC1(C)N=C(N)N=C(N)N1OCOc1ccc(Cl)cc1` was 94% (active); that for `O=C(/C=C/c1ccc(Cl)c(Cl)c1)NCCCCCN1CCCN(C(=O)Nc2ccc(C(F)(F)F)cc2)CC1` was 102% (active).
With `N#Cc1cccc(NC(=O)Nc2ccc3c(c2)CN(Cc2c[nH]c4ncccc24)C3)c1`, the growth inhibition was 99% (active).
On the same count and under the same terms, the value for `COC(=O)CNC(c1ccccc1)c1cc(Br)ccc1NC(=O)c1ccccc1Br` (stereo not drawn) was 99% (active).
Same read-out and setting: the value for `Nc1nc(N)c2c(ccc3c2ccn3CCCC2CCCNC2)n1` (stereo not drawn) was 98% (active).
On the same count and under the same terms, the value for `COc1ccc(C(=O)Nc2ccc(-c3ccc([N+](=O)[O-])cc3)cc2)cc1CCCN(C)C` was 98% (active); that for `Cn1c(-c2ccccc2)cc2c3c(N)nc(N)nc3ccc21` was 100% (active); that for `Fc1cccc(CNc2ncc(-c3ccsc3)c(-c3nccs3)n2)c1` was 91% (active).
`c1ccc(Oc2ccc(Nc3ccnc4cc(-c5cccc(CNCCN6CCOCC6)c5)ccc34)cc2)cc1`: the growth inhibition was 102% (active).
The same measure, in the same setting: the value for `CCOc1ccc(C(C)NC(=O)c2cc(Cl)ccc2OC)cc1OCC` (stereo not drawn) was 101% (active).
Still for that read-out and setting: as for `CN1CCCC(CN2CCN(Cc3ccc(-c4ccc(-c5nc6ccccc6[nH]5)s4)cc3)CC2)C1` (stereo not drawn), the figure is 100% (active).
On to `N#Cc1ccc(N(CCOc2ccc(Cl)cc2)Cc2ccccc2C(F)(F)F)cc1C(F)(F)F`, for which the growth inhibition was 91% (active).
Same read-out and setting: as for `Cc1cc(NC2CCCC2)nc(Nc2ccccc2F)n1`, the figure is 97% (active).
